# In the library only some 1.7% were active in any assay of this set; here they are far more common.
# GLP1R cytotox = cytotoxicity counter-screen for GLP-1 receptor inverse agonists. HEK293 cAMP-luciferase reporter cells, luminescence, 24 h. Potency, µM (titrated, usually from 38.3 µM), for the others: at the highest dose activity change, negative = inhibition, most hits filed as inhibitors. hit rate 0.13% among 410,000;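 also: loss of luciferase light is scored as toxicity; % is scaled to controls: 0 for no effect and ±100 for the full control effect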
#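 A 23 nL compound transfer followed 12 hours of cell culture at 37 deg C; exposure then lasted 24 hr. Luciferase assay detection reagent was dispensed and plates read for luminescence after a 12 min room-temperature wait.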
# GLP1R ag = GLP-1 receptor (human) agonism. P43220. HEK293 GLP-1R CRE-luciferase, luminescence, 4-6 h; cells express a hypersensitive GLP-1R form. Potency, µM (top dose mostly 45.6 µM), inactives show at the highest dose activation, actives largely listed as activators. hit rate 0.007% among 380,000; also: % of control where 0% means no effect
# GLP1R inv ag = acts as inverse agonist at human GLP-1 receptor | AID 624417 | HEK293 GLP-1R CRE-luciferase, luminescence, 24 h; GLP-1R form is constitutively active | P43220 | Potency, µM (titrated, usually from 38.3 µM), for inactives: at the top dose activity change, negative = inhibition, hits mostly inhibitors | hit rate 1.6% among 410,000; also: % is scaled to controls: 0 for no effect and ±100 for the full control effect; nearly all actives have a fitted effect of over 55% in size
#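 Inverse agonism was detected as reduced cAMP-driven luciferase luminescence after 24 h compound treatment. The cells were HEK293 clones expressing constitutively active human GLP-1R with the reporter. Reporter-only and GPR119 cell lines served as counterscreen controls.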
# PTHR1 agonist = agonists of human PTHR1 parathyroid hormone receptor; AID 743266; HEK293 GP2 PTHR1 cells, GloSensor cAMP luminescence, 1 h; Q03431; Potency, µM (series often up to 115 µM), without a hit: at the highest dose activation, usual class: activators; hit rate 0.075% among 410,000; also: nearly all actives have a fitted effect of over 55% in size
# Target sequence (Q03431 whole entry, looked up): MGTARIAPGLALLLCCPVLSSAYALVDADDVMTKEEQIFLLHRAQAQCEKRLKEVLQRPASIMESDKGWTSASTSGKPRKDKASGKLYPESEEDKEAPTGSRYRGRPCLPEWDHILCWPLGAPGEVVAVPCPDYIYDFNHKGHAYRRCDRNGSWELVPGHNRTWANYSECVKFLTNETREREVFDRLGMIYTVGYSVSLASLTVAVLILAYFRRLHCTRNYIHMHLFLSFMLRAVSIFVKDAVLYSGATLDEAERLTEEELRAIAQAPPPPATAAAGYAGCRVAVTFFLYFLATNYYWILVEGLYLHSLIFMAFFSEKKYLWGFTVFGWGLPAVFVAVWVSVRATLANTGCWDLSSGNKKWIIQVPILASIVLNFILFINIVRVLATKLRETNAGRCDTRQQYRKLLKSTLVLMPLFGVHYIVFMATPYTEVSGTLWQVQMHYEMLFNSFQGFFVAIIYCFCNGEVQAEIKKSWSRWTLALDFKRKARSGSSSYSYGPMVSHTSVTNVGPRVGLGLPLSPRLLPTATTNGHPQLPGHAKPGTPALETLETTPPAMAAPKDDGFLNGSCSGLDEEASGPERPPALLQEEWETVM
#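 HEK-293-derived GP2 cells expressing PTHR1 and a GloSensor cAMP reporter, 3,000/well, plated overnight, given luciferin plus IBMX (each 0.5 mM as added) for 1 h at 37 °C, then compound for 1 h at 37 °C. Luminescence was read after 15 min at room temperature.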
# Active calls of the source: *; i = inactive; ? = inconclusive; . = no result given; [ ] = dose if it differs, or a comment. Calls follow the shape of the dose curve; as a rule, active = well fitted curve in the direction sought with a large enough effect; inconclusive = small, poorly fitted or top-dose-only effect, or another doubt; inactive = no such curve, though single readings can be large; an effect the other way counts as inactive or inconclusive. Potency is read from the fitted curve at half-maximal effect.
SMILES,GLP1R cytotox,GLP1R ag,GLP1R inv ag,PTHR1 agonist
COc1ccc(C(=O)Nc2ccc(-c3nc4ccccc4s3)c(Cl)c2)cc1Cl,5%,2%,0%,-78%
CCCOc1cccc(C(=O)Nc2cc(-c3nc4ccccc4[nH]3)ccc2C)c1,?,.,?,i
COC(=O)[C@@H]1[C@@H](C(=O)OC)C2(c3ccccc3-c3ccccc32)N(c2ccc(Cl)cc2)N1C#N,-11%,-16%,4µM*,-37%
COc1cc(/C=C2\SC(=S)N(CCC(=O)N3CCCCC3)C2=O)cc(OC)c1OC,?,5%,10µM*,i
CCC[C@@H](CN[C@@H](CNC)[C@H](C)CC)NCC1CCC(C(C)(C)C)CC1 (some centres not stated),?,-14%,10µM*,-4%
CCCCOc1ccccc1C1CC(=O)Nc2cc(C)c(C)cc21 (configuration not stated),?,.,13µM*,-35%
CCN(CC)C(=O)c1ccc(NC(=S)NC(=O)CCc2ccccc2)cc1,-13%,-4%,?,-25%
COc1ccc2c(c1)-c1c(ssc1=S)C(C)(C)N2S(=O)(=O)c1ccc(C)cc1,?,0%,2.8µM*,-7%
COC(=O)C[C@]1(C(=O)OC)CN(C#N)N(c2ccc(Cl)cc2)C12c1ccccc1-c1ccccc12,1.1µM*,-4%,?,-38%
COc1cccc(CN(C)C[C@@H]2OCc3ccccc3-c3c(n(C)c4ccccc34)C(=O)N([C@@H](C)CO)C[C@H]2C)c1,?,-3%,10µM*,24%
O=c1[nH]c(=S)[nH]c(O)c1N=Nc1ccc2c(c1)OCCO2,?,2%,?,-21%
Cc1ccc(OP(=O)(NCc2ccccc2)Oc2ccc(C)cc2)cc1,-2%,7%,7.1µM*,-37%
COC(=O)C1=C(c2cc3ccccc3s2)C[C@@H]2CC[C@H]1N2C(=O)NC1CC1,-7%,-5%,-30%,i
N=C(N)c1c(O)n(C2CCCCC2)c(=O)n(C2CCCCC2)c1=O,11µM*,-38%,4.5µM*,-8%
C[C@@H]1CCCCO[C@H](CN(C)Cc2ccc(C(F)(F)F)cc2)[C@H](C)CN([C@@H](C)CO)C(=O)c2cc(NC(=O)Cc3ccccc3)ccc2O1,?,6%,2.8µM*,-34%
N#CC(C(=O)C12CC3CC(CC(C3)C1)C2)c1nc2ccccc2[nH]1 (configuration not stated),-10%,-3%,1.1µM*,i
Cc1ccc(-n2c(/C=C/c3cc(Br)cs3)nc3ccccc3c2=O)cc1C,14%,.,?,i
Cc1ccc(C2c3c(-c4cc(C)ccc4O)n[nH]c3C(=O)N2Cc2ccco2)cc1 (configuration not stated),?,.,?,-8%
O=c1c2ccccc2nc(/C=C/c2cccnc2)n1Cc1ccccc1,-22%,10%,5µM*,-8%
CCOC(=O)c1c(NC(=O)CSc2nc3ccc(OC)cc3[nH]2)sc2c1CC(C)(C)NC2(C)C,?,13%,?,i
O=C(NNC(=O)C(c1ccccc1)c1ccccc1)c1ccccn1,?,0%,?,i
O=C(NCC(c1ccco1)N1CCCC1)c1cccc(S(=O)(=O)N2CCc3ccccc32)c1 (configuration not stated),-19%,-1%,?,-34%
CCC(C)C1NC(=O)C2CCCN2C(=O)C(CC(C)C)OC(=O)CCNC(=O)C(C)N(C)C(=O)C(C(C)C)N(C)C1=O (configuration not stated),4.5µM*,9%,?,9%
Cc1ccc(C)c(CN2CCC(CNC(=O)Nc3ccc(Br)cc3F)CC2)c1,?,10%,7.1µM*,-6%
O=c1[nH]c(=O)n(Cc2ccc(F)cc2)c(O)c1/C=N/Nc1ccccc1,0%,0%,4.5µM*,-8%
SMILES,GLP1R cytotox,GLP1R ag,GLP1R inv ag,PTHR1 agonist
CCOC(=O)c1c(C)[nH]c(-c2csc(N)n2)c1C,?,29%,-11%,-15%
CN1C(C(=O)Nc2cccc(O)c2)=CC(c2cccs2)=NS1(=O)=O,?,5%,-16%,-34%
COC(=O)C1=C(c2cc3ccccc3s2)C[C@@H]2CC[C@H]1N2C(=O)N1CCC(C)CC1,-20%,25%,10µM*,-37%
CN[C@H](C)Cc1ccccc1,.,15%[96 µM],.,.
CCOC(=O)N1CCN(Cc2nc3cc(NC(=O)c4cccc(C)c4)ccc3n2C(C)C)CC1,?,.,?,-50%
C=C1C(=O)O[C@H]2C[C@H]1[C@@H](OC(C)=O)C/C(C)=C/CC/C(C)=C\CC[C@]2(C)O,?,-8%,7.1µM*,-58%
N#Cc1ccccc1Cn1cc(C(=O)C2CC2)c2ccccc21,1%,11%,?,?
COc1cccc(N2CCN(C(=O)c3cc(C)oc3C)CC2)c1,?,17%,?,i
O=C(Nc1ccc(Cl)c(Cl)c1)Nc1ccc(Br)cc1F,?,-21%,?,-46%
CCn1ccnc1CN1CCCC(C(=O)c2cc(C)c(OC)c(C)c2)C1 (configuration not stated),?,6%,?,i
O=c1c2ccccc2nc(/C=C/c2ccccc2)n1-c1ccc(O)cc1,-18%,27%,5.6µM*,-6%
CC(C)C[C@@H](CO)N(Cc1ccccc1)S(=O)(=O)N(Cc1ccccc1)[C@@H](CO)CC(C)C,?,-2%,2.5µM*,-24%
O=c1c(C=NCc2cccs2)c(O)n(C2CCCCC2)c(=O)n1C1CCCCC1,13%,-2%,?,i
N=C(N)SCc1ccc(Cl)cc1Cl,?,-8%,7.1µM*,i
C[C@]12CC[C@@H]3c4ccc(OC(=O)N(CCCl)CCCl)cc4CC[C@H]3[C@@H]1CC[C@@H]2OP(=O)(O)O,.,1%,.,.
CCC1(CCC(C)C)C(=O)NC(=O)NC1=O,.,-6%[96 µM],.,.
CCCCc1ccc(C2C3=C(CC(C)(C)CC3=O)NC3=C2C(=O)c2ccccc23)cc1 (configuration not stated),?,-2%,3.5µM*,-12%
NC(=S)NN=C(c1ccc(Br)cc1)C1CC1,2.5µM*,-9%,4µM*,-22%
CCN(CC)CCNCC(=O)Nc1ccc(Cl)cc1C(=O)c1ccccc1,-4%,-2%,?,i
CCCCCCOc1ccc(CN2CCN(C)CC2)cc1,4%,-10%,3.2µM*,i
COc1ccccc1Cc1c(-c2ccc(F)cc2)nc2cc(C)c(Br)c(C)n12,5%,2%,?,-30%
CCn1c(N2CCN(C(=O)C34CC5CC(CC(C5)C3)C4)CC2)nc2ccccc21,?,1%,2µM*,-76%[57.5 µM]
COC(=O)C1=C(c2ccc(-c3ccccc3)c(F)c2)C[C@@H]2CC[C@H]1N2C(=O)NCc1cc(C)oc1C(F)(F)F,4%,-7%,3.5µM*,i
O=C1Nc2ccccc2/C1=C/c1nc2ccccc2c(=O)n1-c1ccc(O)cc1,?,9%,10µM*,-41%

# Source: PubChem BioAssay (National Center for Advancing Translational Sciences (NCATS))
